Several values for one entry are separate records, joined by “and”; a condition that tells them apart may be missing. Equal values may be shown once. The panel holds about 83,000 compounds, 20% with a hit somewhere; the sample as a whole holds those more often.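 Each cell line was grown in a 96-well plate and treated with one concentration of compound for 48 hours. Values below 10 were considered active.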 Unmarked numbers belong to inactive results. Activity calls are given as the source filed them.
Test system: HL-60(TB) leukemia
Test: NCI-60 one-dose screen, 48 h (100 = growth as untreated, 0 = no growth, -100 = all killed)
Settings: 10 µM unless noted
Procedure: Growth inhibition of the HL-60(TB) human tumor cell line is measured as a screen for anti-cancer activity. Cells are grown in 96 well plates and exposed to the test compound for 48 hours. Compounds are tested at a single concentration, which is 10^-5 M for most compounds. The reported endpoint is percent growth (GI% or GIPRCNT), where numbers from 0 - 100% represent growth inhibition, and numbers from -100% - 0 represent cell death. For example, a value of 40 represents 60% growth inhibition. A value of 0 means no net growth occurred over the course of the experiment. A value of -40 indicates 40% of cells at the beginning of the experiment died by the end of the experiment. A value of -100 means all cells are dead at the end of the experiment.
NCI-60 Human Tumor Cell Lines Screen was performed using the standard one-dose NCI protocol, which is described in more detail at https://dtp.cancer.gov/discovery_development/nci-60/default.htm.
Compounds with GIPRCNT values below 10 were considered active. Activity score was based on GIPRCNT using the following formula: […]
Score is 0 for GIPRCNT values of 100 or above, 50 for GIPRCNT values of 0, and 100 for GIPRCNT values of -100.

Row | SMILES | growth
1 | COc1cccc(-c2nc(Nc3ccc(S(N)(=O)=O)cc3)c3ccccc3n2)c1 | 35%
2 | COc1ccc(NC(=O)[C@H](C)N)cc1C(=O)Nc1cccc(C2CC(=O)c3c(cc(OC)c(OC)c3OC)O2)c1 (stereo not given in full) | 69.8%
3 | CN1C(=O)N(C)C2SC(N/N=C/c3cccs3)=NC21 (stereo not given) | -19.5% (active)
4 | O=C(c1ccc(Cl)cc1)C1[C@H](c2ccccc2Cl)[C@@H](c2ccccc2)NC12C(=O)Nc1ccccc12 (stereo not given in full) | -35.1% (active)
5 | CCCCSc1nc(Nc2ccc(C(C)=O)cc2)c(C#N)c(-c2ccc(OC)cc2)n1 | 88%
6 | O/N=C(\CSc1nnc(-c2c[nH]c3ccccc23)n1-c1ccccc1)c1ccc(Br)cc1 | -36.3% (active)
7 | Nc1cc(-c2cccc(C(=O)NCc3ccc4c(c3)OCO4)c2)ccn1 | 98.1%
8 | Cc1cn(-c2cc(NC(=O)c3ccc(C)c(-n4cc(-c5cnc6cccnn56)nn4)c3)cc(C(F)(F)F)c2)cn1 | 24.9%
9 | Cc1ccc(C(=O)CSc2nc3ccc(F)cc3c(=O)n2-c2ccc(Cl)cc2)cc1 | 117%
10 | COc1cc2cc(C(=O)N3C[C@@H](CCl)c4c3cc(OC(=O)N(CCC(=O)N3CCN(C)CC3)C3CCCCC3)c3ccccc43)[nH]c2c(OC)c1OC | -55.9% (active)
11 | Cc1ccc(-c2cc(-c3cc4ccccc4nc3Cl)[nH]c(=O)n2)cc1 | -32.7% (active)
12 | Cc1ccc([C@H]2C(C(=O)c3ccc(Cl)cc3)C3(N[C@@H]2c2ccccc2)C(=O)Nc2ccccc23)cc1 (stereo not given in full) | -22.2% (active)
13 | Brc1ccc(/C=N/Nc2ncnc3sc4c(c23)CCN(Cc2ccccc2)C4)cc1 | 19.9%
14 | COc1ccc([C@H]2C(C(=O)c3ccc(Cl)cc3)C3(N[C@@H]2c2ccccc2)C(=O)Nc2ccc(Cl)cc23)cc1 (stereo not given in full) | 11.5%
15 | COc1ccc2ncc(C#Cc3cncc(C(=O)Nc4ccc(CN5CCN(C)CC5)c(C(F)(F)F)c4)c3)n2n1 | -60.2% (active)
16 | CN(C(=O)c1ccc(C(C)(C)C)cc1)c1sc2c(c1C#N)CCC(=O)C2 | 52.4%
17 | N#C[Se]CC(=O)Nc1cccc(C(F)(F)F)c1 | 0.147% (active)
18 | O=C(Nc1cc(Cl)cc(Cl)c1)Nc1cc(Cl)cc(Cl)c1 | -15.1% (active)
19 | NS(=O)(=O)c1ccc(N=Nc2c(O)n(CC(=O)Nc3ccccc3)c3ccccc23)cc1 | 48.7%
20 | O=C1/C(=C/c2cccc3c2OCO3)Cc2c(F)cc(Br)cc21 | 97.8%

Row | SMILES | growth
21 | COc1ccc(SC2c3cc(OC)ccc3Oc3nc(N)c(C#N)c(N)c32)cc1 (stereo not given) | 64.7%
22 | COc1cc(/C=C/C(=O)c2ccc(C(F)(F)F)cc2)ccc1Oc1nc(Nc2ccc(F)cc2)nc(N(C)C)n1 | 80%
23 | Cc1cccc(NC(=O)[C@]23CCC(C)(C)CC2C2=CCC4[C@@]5(C)C[C@@H](O)[C@H](O)[C@@](C)(CO)C5CC[C@@]4(C)[C@]2(C)CC3)c1 (stereo not given in full) | -14.4% (active)
24 | O=c1[nH]c2ccccc2cc1CSc1ccc(Nc2nccc(-c3ccc4c(c3)OCO4)n2)cc1 | 97.4%
25 | COC(=O)c1ccc(-c2c(-c3ccccc3)c(F)c3oc(C(=O)OC)c(N)c3c2-c2ccccc2)cc1 | 105%
26 | C#CCN(C)CCCOc1ccc(N(C)C(=O)c2cc(C(C)C)c(O)cc2O)cc1Cl | -40.7% (active)
27 | COc1cc(CNC(=O)C[C@H](C)CCC=C(C)C)ccc1OCc1cn(-c2cccc(C(F)(F)F)c2)nn1 | 96.3%
28 | C[C@@H]1[C@H]2C[C@@H](C[C@H]1NCc1nc3ccccc3n1C1CCCCCC1)C2(C)C | 15%
29 | COc1cc(OC(F)(F)F)ccc1C(=O)Nc1sc2c(c1C#N)CCC(=O)C2 | 38%
30 | N#Cc1c(-c2ccc(F)cc2)nc(SCc2ccc(F)cc2)nc1N1CCNCC1 | -7.81% (active)
31 | COc1ccc2[nH]cc(/C=N/Nc3cccc(Cl)n3)c2c1 | 23.7%
32 | CCOC(=O)c1ccc(NC(=S)NC(=O)c2cccc(NC(=O)c3ccc(C)cc3)c2)cc1 | 102%
33 | O=c1cc(-c2ccccc2)oc2cc(OCCCC[P+](c3ccccc3)(c3ccccc3)c3ccccc3)cc(O)c12 | -51.5% (active)
34 | Cc1cnc2ccc(Oc3ccccc3-c3ccccc3)nn12 | 107%
35 | COc1cc(-c2ccc3ncnc(N4CCc5ccc(Cl)cc54)c3c2)cnc1Cl | -8.13% (active)
36 | Nc1cccc(-n2c(COc3ccc(I)cc3)nc3ccccc32)c1 | 118% and 98%
37 | COC1=C[C@]23CCC(=O)N2CCc2cc4c(cc2[C@@H]3[C@@H]1OC(=O)[C@H](C)O)OCO4 | -28.6% (active)
38 | COc1ccc(C2(SCCNCc3cc(N(C)C)ccn3)c3ccccc3C=Cc3ccccc32)cc1 | -21.8% (active)
39 | COc1ccc(N=Nc2c(N)nn3c(-c4ccc(OC)c(OC)c4)ccnc23)cc1 | 92%
40 | O=C(CNc1nc(-c2ccccc2)cs1)Nc1cccc([N+](=O)[O-])c1 | -8.94% (active)

Source: PubChem BioAssay (NCI)
